VDR inhibitor: Inhibitors of the vitamin D receptor (VDR): qHTS; Vitamin D3 receptor (Homo sapiens), P11473; VDR-SRC2-3 peptide fluorescence polarization, 2 h; Potency, µM, usual class: inhibitors; 0.93% of 400,000 active
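Two reagent solutions held at 4 deg C in the dark were dispensed, compounds pinned at 23 nl, and the mixture incubated 2 h at room temperature. Read-out: fluorescence polarization of VDR–SRC2-3 peptide binding.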
KCNH2 3.1 inh: qHTS for Inhibitors of KCHN2 3.1: Mutant qHTS; activity change, % (tested at about 1.8 µM); 0.95% of 340,000 active; Potassium voltage-gated channel subfamily H member 2, brain isoform KCNH2 3.1 (human); U2OS KCNH2 3.1, thallium flux FluxOr; stronger effect = lower value;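 active means maximum activity change below -70%; inconclusive means maximum activity change from -70% to -50%; inactive means maximum activity change above -50%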;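 further: thallium influx rate constant from kinetic fluorescence after stimulation buffer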
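We transduce U2OS cells with the mutant 3.1 virus, culture them overnight, load FluxOr with Red40 quencher for 45 min, then add stimulation buffer and read kinetically for 2 min to derive a normalized rate constant.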
MBNL1 CUG block: qHTS Assay for Inhibitors of MBNL1-poly(CUG) RNA binding | TR-FRET MBNL1-His/biotin-(CUG)12 binding, 665/545 ratio | Muscleblind-like protein 1 (Homo sapiens), Q9NR56 | AID 2675, 2010 | 0.036% of 280,000 active | Potency, µM (series often up to 57.5 µM), actives largely listed as inhibitors; active means well fitted inhibition curve with a large enough effect in the signal ratio, with a control signal flat, not every such curve was filed as active; inconclusive means small, poorly fitted or top-dose-only effect, or effect the other way, or a change in a side signal; inactive means no such curve, though single readings can be large or run the other way; the % refers to the signal ratio
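Inhibition of protein-RNA binding appears as loss of TR-FRET between terbium anti-His antibody on MBNL1-His and streptavidin-XL665 on biotin-(CUG)12. Activity is normalized to buffer-only and uninhibited-complex controls.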
PLK1 PBD inh: qHTS for Inhibitors of PLK1-PDB (polo-like kinase 1 - polo-box domain): Primary Screen | Plk1 PBD binding of FITC phosphopeptide, fluorescence polarization | Serine/threonine-protein kinase PLK1 (Homo sapiens), P53350 | AID 720504, 2013 | Potency, µM, actives largely listed as inhibitors | 2.8% of 360,000 active; further: series mostly up to about 57 µM; nearly all actives have a fitted effect of over 65% in size
Target sequence (P53350 whole entry, looked up, the tested form may be a part): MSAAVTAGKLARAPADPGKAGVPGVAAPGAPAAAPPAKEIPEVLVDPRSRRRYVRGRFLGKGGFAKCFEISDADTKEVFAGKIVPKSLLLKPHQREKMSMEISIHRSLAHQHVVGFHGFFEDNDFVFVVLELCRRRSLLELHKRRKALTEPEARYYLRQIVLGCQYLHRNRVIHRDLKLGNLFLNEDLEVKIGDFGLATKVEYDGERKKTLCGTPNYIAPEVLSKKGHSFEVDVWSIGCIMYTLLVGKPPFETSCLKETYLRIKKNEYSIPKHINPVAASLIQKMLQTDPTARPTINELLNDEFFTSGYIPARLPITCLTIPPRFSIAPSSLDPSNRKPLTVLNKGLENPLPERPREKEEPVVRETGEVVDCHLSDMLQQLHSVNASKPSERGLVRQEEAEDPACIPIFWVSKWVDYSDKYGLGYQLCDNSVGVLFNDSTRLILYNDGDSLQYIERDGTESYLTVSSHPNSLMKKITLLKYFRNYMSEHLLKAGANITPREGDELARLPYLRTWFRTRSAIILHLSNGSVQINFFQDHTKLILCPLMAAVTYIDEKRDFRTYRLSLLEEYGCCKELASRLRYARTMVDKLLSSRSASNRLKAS
hERG WT inh: qHTS for Inhibitors of KCHN2 3.1: Wildtype qHTS; U2OS, BacMam KCNH2, thallium flux FluxOr; stronger effect = lower value; activity change, % at 1.84 µM; 0.37% of 340,000 active; AID 720551, 2013;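 active means maximum activity change below -70%; inconclusive means maximum activity change between -70% and -50%; inactive means maximum activity change above -50%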
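U2OS cells transduced with wild-type KCNH2 virus are loaded with FluxOr dye for 45 min, and thallium flux is measured in kinetic reads before and after stimulation buffer. Rate constants are normalized to DMSO controls.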
CBFb RUNX1 block: qHTS Assay for Compounds Blocking the Interaction Between CBF-beta and RUNX1 for the Treatment of Acute Myeloid Leukemia. AlphaScreen CBFb-His/RUNX1-biotin binding, biochemical. Potency, µM (top dose mostly 59.8 µM), usual class: inhibitors. Runt-related transcription factor 1 (Homo sapiens) + Core-binding factor subunit beta …. AID 1477, 2009. 230,000 tested, under 10 active
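Interaction loss through any mechanism counts as activity. Pre-formed complex of His-CBF-beta and biotin-RUNX1 (30 nM apiece) is incubated with compound 15 min, then with 50 ng nickel and 50 ng streptavidin beads for 90 min before AlphaScreen detection.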
A number is an active result; - = inactive; ? = inconclusive; . = no result given; ! = not confirmed by another sample. Sampled rows, rich in hits. Any-hit rate of the full collection: about 3.8%. Unless noted, the call rests on the fitted dose curve; in most records, active means well fitted curve in the direction sought with a large enough effect; inconclusive means small, poorly fitted or top-dose-only effect, or another doubt; inactive means no such curve, though single readings can be large; an effect the other way counts as inactive or inconclusive.

SMILES	VDR inhibitor	KCNH2 3.1 inh	MBNL1 CUG block	PLK1 PBD inh	hERG WT inh	CBFb RUNX1 block
O=S(=O)(O)F	.	.	.	.	.	-
COc1cc(OC)c(OC)cc1/C=C1/C(=O)NC(=O)N(Cc2ccccc2)C1=O	-	-	.	?	-	-
CCCCOC(=O)N(C)SN(C)C(=O)Oc1cccc2c1OC(C)(C)C2	3.2µM	.	.	.	.	-
CCOC(=O)N1CC(C)N(/[N+]([O-])=N/Oc2ccc([N+](=O)[O-])cc2[N+](=O)[O-])CC1C (stereo unspecified)	?	.	.	.	.	-
c1ccc(P(c2ccccc2)c2ccccc2)cc1	.	.	.	.	.	-
CC1CC(=O)O1 (stereo unspecified)	.	.	.	.	.	-
c1cc[n+]2c(c1)-c1cccc[n+]1CC2	-	.	.	.	.	-
O=C(Cc1ccc(Br)cc1)N1CCN(Cc2ccccc2)CC1	?	-	-	-	-	-
O=C1NC(=S)NC(=O)C1=Cc1ccc2c(c1)CCN2CCCCl	?	-	?	2.7µM	-	?
CC[C@@]1(O)C(=O)OCc2c1cc1n(c2=O)Cc2cc3c(O)cccc3nc2-1	-	.	.	.	.	-
N#CC(Cl)Cl	.	.	.	.	.	-
Oc1ccc(Cl)cc1Cl	.	.	.	.	.	-
COCCn1c(-c2ccccc2)cc(C(=O)O)c1C	-	-	.	24µM	-	.
O=c1[nH]c(=O)n(Cc2ccco2)c(O)c1C=NC1CC1	-	-	-	-	-	-
Cc1ccc(N2C(=O)/C(=C/c3ccc(CN(CCC#N)S(C)(=O)=O)o3)C(=O)NC2=S)cc1	?	-	-	5.97µM	-	?
COC(C)C(O)(C(=O)OC1=CCN2CC[C@H](O)[C@H]12)C(C)C (stereo partly specified)	.	.	.	.	.	-
O=C(COc1ccccc1)Nc1ccc(Cl)cc1C(=O)c1ccccc1	-	-	-	-	-	-
CN1C(CC(=O)c2ccccc2)CCCC1CC(O)c1ccccc1 (stereo unspecified)	89µM!	-	-	-	-	-
COc1ccc(C=C2C(=O)N(C)C(=O)N(C)C2=O)cc1CSc1ccccn1	79.4µM	-	-	5.97µM	-	-
CN1C(=O)C(=Cc2ccccc2OCc2ccc(C(=O)O)cc2)C(=O)N(C)C1=O	?	-	-	11.9µM	-	-
O=C1NC(=O)N(c2ccc3c(c2)OCO3)C(=O)/C1=C\c1ccsc1	?	-	-	4.7µM	-	-
COC(=O)Cn1cc(C=C2C(=O)NC(=O)NC2=O)c2ccccc21	-	-	-	?	-	.
Clc1nc(Cl)nc(Nc2ccccc2Cl)n1	.	.	.	.	.	-
COc1ccc(/C=C2\C(=O)NC(=O)N(Cc3ccccc3)C2=O)c(OC)c1OC	?	-	-	12µM	-	-
Cc1ccc(S(=O)(=O)N2CN3CCN(C3)C2)cc1	-	-134	-	-	-131	-
SMILES	VDR inhibitor	KCNH2 3.1 inh	MBNL1 CUG block	PLK1 PBD inh	hERG WT inh	CBFb RUNX1 block
CN=C=O	.	.	.	.	.	-
CCNCC	.	.	.	.	.	-
CCOC(=O)[C@]12Cc3cc(OC)ccc3[C@H]1N(Cc1ccccc1)C(=O)c1cc(F)c(F)cc12	-	-	.	-	-	.
CCCCC/C=C\C[C@@H](/C=C/C=C\C/C=C\CCCC(=O)O)OO	-	.	.	.	.	-
CCCCn1c(O)c(C(CC)=NC(C)c2ccccc2)c(=O)[nH]c1=O (stereo unspecified)	-	-	-	-	-	-
COc1cc(/C=C/C(=O)c2c(O)n(CCc3ccccc3)c(=O)[nH]c2=O)ccc1O	45µM	-	-	-	-	-
Cc1cc(/C=C2\C(=O)NC(=O)N(c3ccc(Cl)cc3)C2=O)c(C)n1-c1cccc(C(=O)O)c1	-	-	-	27µM	-	.
CCOC(=O)[C@]12Cc3cc(C)ccc3[C@H]1N(C(C)C)C(=O)c1ccccc12	.	.	.	11µM	.	.
COCCNC(=O)Cn1cc(/C=C2\C(=O)NC(=O)N(c3ccccc3F)C2=O)c2ccccc21	-	-	-	2.99µM	-	.
COc1ccc(CN2C(=O)NC(=O)/C(=C\c3cc(OC)c(OC)c(OC)c3)C2=O)cc1	50µM	-	-	8.4µM	-	-
O=C(CN1CCN(CCO)CC1)Nc1ccc(Cl)cc1C(=O)c1ccccc1	-	-86.8	-	-	-	-
CC(C)[C@H](NC(=O)[C@H](CCC(=O)O)NC(=O)[C@H](Cc1ccccc1)NC(=O)[C@@H](C)NC(=O)[C@@H](N)Cc1ccc(O)cc1)C(=O)N[C@H](C(=O)NCC(N)=O)C(C)C	-	.	.	.	.	-
CC(=O)/C=C/c1ccccc1	-	-	.	-	-	-
CN1C(=O)N(C)C(=O)C2(Cc3c(nc4ccccn4c3=O)N3CCc4ccccc4C32)C1=O (stereo unspecified)	-	-	-	17µM	-	-
CC(=O)N1CCN(c2ccc(OCC3CO[C@@](Cn4ccnc4)(c4ccc(Cl)cc4Cl)O3)cc2)CC1 (stereo partly specified)	?	.	.	.	.	-
CCN(CC)C(=O)c1c(C)[nH]c(=S)c(C#N)c1-c1ccco1	?	-	-	2.67µM	-	-
COC(=O)C(O)(c1c(C)[nH]n(-c2ccccc2)c1=O)C(F)(F)F (stereo unspecified)	?	-	-	24µM	-	-
Cl.Cl.Cl.Cl.Cl.Cl.N.N.N.N.NNNNN.NNNNN.O.O.[Ru].[Ru].[Ru]	?	.	.	.	.	-
Cl/C=C/CCl	.	.	.	.	.	-
CCCC(C)c1nnc(NC(=O)CCS(=O)(=O)c2ccccc2)s1 (stereo unspecified)	25µM	-	-	4.7µM	-	.
O=c1[nH]c(=S)[nH]c(O)c1N=Nc1ccc(SC(F)F)cc1	-	-	.	10.6µM	-	-
COc1cc(OC)c(OC)cc1/C=C1\C(=O)NC(=O)N(Cc2ccccc2)C1=O	-	-	-	2.7µM	-	-
Nc1c(Br)cc2c3c(cccc13)-c1ccccc1-2	28.2µM	-	.	-	-	.
CN1C(=O)C(=Cc2ccccc2OCCOc2ccc([N+](=O)[O-])cc2)C(=O)N(C)C1=O	?	-	-	2.99µM	-	-
Cc1cccc(N2C(=O)/C(=C/N3CCN(C(=O)c4ccco4)CC3)C(=O)NC2=S)c1	-	-	-	?	-	-
COc1cccc(N2C(=O)NC(=O)/C(=C/c3ccc4c(c3)Cc3ccccc3-4)C2=O)c1	?	-	-	3.4µM	-	-
Cn1c(O)c(/C=C2\N=c3ccccc3=C2CCNC(=S)NC2CC2)c(=O)n(C)c1=O	70.8µM	-	-	0.947µM	-	-
CC(C)Cc1[nH]c(=O)c(C#N)c2c1CCC2	-	-	-	-	-	-
Brc1c(Br)c(Br)c2n[nH]nc2c1Br	45µM	.	.	.	.	-
O=C1NC(=O)N(c2ccccc2)C(=O)/C1=C\c1ccc2c3c(cccc13)CC2	.	.	-	.	.	-

Screens as filed in PubChem BioAssay.
